In the library only some 19% were active in any assay of this set; here they are far more common.
DT40 TDP1 no CPT – qHTS for Inhibitors of human tyrosyl-DNA phosphodiesterase 1 (TDP1): qHTS in cells in absence of CPT; DT40 Tdp1-/- hTDP1 cells, no CPT, ATP luminescence, 48 h; Potency, µM (highest dose often 46.2 µM), for the others: top-dose activity change, negative = growth inhibition, hits mostly inhibitors; 420,000 compounds, 15% hits; AID 686978, 2013; further: potency means the concentration at half of the fitted maximal effect; on the % scale 0 is the no-effect control and ±100 the full control effect; nearly all actives have a fitted effect of over 55% in size
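Seeded 400 DT40-hTDP1 cells/well (vehicle DMSO, no 20 nM CPT); pinned compounds; ≥48 hr at 37 °C; CellTiter-Glo luminescence as viability measure.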
IL1B secr inh – qHTS for Inhibitors of Inflammasome Signaling: IL-1-beta AlphaLISA Primary Screen; THP-1 LPS/ATP IL-1B secretion, AlphaLISA, 16 h; hits give low values; activity change, % at 57.5 µM; 360,000 compounds, 4.7% hits; in the data active means activity change below about -50%; inconclusive means mostly about -30% to -49%; further: on the % scale 0 is the no-effect control and ±100 the full control effect
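THP-1 cells pretreated 1 hr with compounds (up to 57.5 uM final), then stimulated with LPS (250 ng/mL final) plus ATP (1.25 mM final); secreted IL-1B measured by AlphaLISA after 16 hr, decreased signal indicating inhibition.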
TGFb inhibitor – qHTS for Inhibitors of TGF-b; 410,000 compounds, 1.2% hits; HepG2 CAGA-GFP TGF-b/SMAD3 reporter, GFP fluorescence, 18 h; TGF-beta stimulated, 500 pg/mL final; Potency, µM (titrated, usually from 46.1 µM), for the others: top-dose activity, negative = inhibition, actives largely listed as inhibitors; AID 588855, 2011; further: potency means the concentration at half of the fitted maximal effect; on the % scale 0 is the no-effect control and ±100 the full control effect; nearly all actives have a fitted effect of over 65% in size
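HEPG2 CAGA-GFP reporter cells (1000/well, DMEM with 1% FBS) received compounds, then recombinant TGF-beta at 500 pg/mL final for 18 hours at 37 degrees C. Per-cell GFP summed per well was normalised to unstimulated and stimulated DMSO controls before curve fitting.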
ASM inhibitor – Inhibitors of Secretory Acid Sphingomyelinase (S-ASM): qHTS; placental ASM, HMU-PC fluorogenic substrate, 60 min; Potency, µM (doses to about 57.5 µM), for the others: at the highest dose activity change, negative = inhibition, usual class: inhibitors; 340,000 compounds, 0.006% hits; AID 504937, 2011; further: potency means the concentration at half of the fitted maximal effect
Target sequence (P17405 47-631 limits assumed): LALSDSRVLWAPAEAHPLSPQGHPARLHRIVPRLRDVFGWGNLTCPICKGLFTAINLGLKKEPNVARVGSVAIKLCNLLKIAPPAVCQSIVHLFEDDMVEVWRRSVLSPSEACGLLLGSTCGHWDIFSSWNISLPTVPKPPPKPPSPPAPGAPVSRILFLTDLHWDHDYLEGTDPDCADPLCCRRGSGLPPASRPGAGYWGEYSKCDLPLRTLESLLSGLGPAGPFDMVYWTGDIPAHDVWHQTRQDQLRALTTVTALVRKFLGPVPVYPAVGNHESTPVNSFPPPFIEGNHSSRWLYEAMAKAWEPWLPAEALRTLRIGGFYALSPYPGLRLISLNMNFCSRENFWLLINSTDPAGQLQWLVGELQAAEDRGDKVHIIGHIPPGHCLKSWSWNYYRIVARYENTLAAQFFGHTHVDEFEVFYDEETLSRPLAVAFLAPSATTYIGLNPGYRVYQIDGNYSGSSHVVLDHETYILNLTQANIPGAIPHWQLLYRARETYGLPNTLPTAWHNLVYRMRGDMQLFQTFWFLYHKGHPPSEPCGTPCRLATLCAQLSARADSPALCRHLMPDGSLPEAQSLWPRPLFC
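HMU-PC0 cleavage (9 uM final) by human placental ASM, 60 min at 37 °C following 10 min compound exposure at RT; stopped at pH 10, fluorescence Ex 386/Em 447 nm.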
DT40 TDP1 CPT – qHTS for Inhibitors of human tyrosyl-DNA phosphodiesterase 1 (TDP1): qHTS in cells in presence of CPT; AID 686979, 2013; 420,000 compounds, 12% hits; chicken DT40 Tdp1-/-;hTDP1 cells + 20 nM CPT, ATP luminescence, 48 h; Potency, µM (doses to about 46.2 µM), without a hit: at the highest dose activity change, negative = growth inhibition, usual class: inhibitors; further: potency means the concentration at half of the fitted maximal effect; on the % scale 0 is the no-effect control and ±100 the full control effect; nearly all actives have a fitted effect of over 55% in size
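Cell growth measured by CellTiter-Glo luminescence after a minimum 48 h, 37 C compound exposure with 20 nM CPT in Tdp1-knockout DT40 cells stably expressing hTDP1, seeded 400/well; qHTS titration format.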
HepG2 tox – qHTS for Inhibitors of TGF-b: Cytotox Counterscreen | HepG2 CAGA-GFP viability, ATP luminescence, 18 h | Potency, µM (doses to about 46.1 µM), without a hit: at the highest dose activity change, negative = cytotoxicity, hits mostly cytotoxic | 410,000 compounds, 0.76% hits; further: potency means the concentration at half of the fitted maximal effect
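CellTiter-Glo luminescence gave cytotoxicity after 18 hours at 37 degrees C. The cells were HepG2 CAGA-GFP in 1% FBS DMEM, stimulated with 500 pg/mL TGF-beta after compound addition. %Activity was normalised to no-cell wells (complete cell-killing) and DMSO (no toxicity), and curves were fitted and classified.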
Starred values were filed as active, the others as inactive; i = inactive; ? = inconclusive; / = no result shown. Unless noted, the call rests on the fitted dose curve; in most records, active means well fitted curve in the direction sought with a large enough effect; inconclusive means small, poorly fitted or top-dose-only effect, or another doubt; inactive means no such curve, though single readings can be large; an effect the other way counts as inactive or inconclusive.

SMILES | DT40 TDP1 no CPT | IL1B secr inh | TGFb inhibitor | ASM inhibitor | DT40 TDP1 CPT | HepG2 tox
COc1ccc(NS(=O)(=O)c2ccc(C(=O)NCC3(N4CCOCC4)CCCCC3)cc2)cc1 | ? | 4 | 15% | -1% | ? | -23%
COc1ccccc1OCCn1c(C(C)Oc2ccccc2)nc2ccccc21 (stereo unspecified) | ? | / | 11µM* | / | 26µM* | -46%
CCCOc1ccccc1C(=O)N(Cc1ccc(C)o1)C1CCS(=O)(=O)C1 (stereo unspecified) | ? | 7 | 4% | 2% | -29% | -9%
N#CC12COC3(CCCCC3C1(C#N)C#N)OC2=N (stereo unspecified) | 2.6µM* | -21 | 16% | i | 2.3µM* | -15%
CSc1nc2c([nH]1)c(=S)n(C)c(=O)n2C | 5.2µM* | -20 | 13µM* | -2% | 5.8µM* | -37%
Cc1ccc(-c2nc3c(Cl)cc(Cl)cc3c(=O)n2O)cc1 | 18µM* | 40 | ? | 4% | ? | -45%
COc1ccc(C(=O)Nc2ccc(N3CCN(C(=O)c4ccccc4)CC3)cc2)cc1[N+](=O)[O-] | ? | ? | -28% | -3% | 15µM* | -8%
COC(=O)CN1C(=S)N(Cc2ccccc2)C(=O)C1CC(=O)Nc1ccc(Br)cc1 (stereo unspecified) | ? | -18 | ? | -23% | 16µM* | -37%
Cc1ccc(C(=O)Nc2cccc(S(=O)(=O)N3CCCCC3)c2)cc1S(=O)(=O)N1CCOCC1 | ? | -10 | -25% | -1% | ? | -4%
CCCCC1CCC(C(=O)N2CC(=O)Nc3ccc(C)cc3C2c2ccc(F)cc2)CC1 (stereo unspecified) | ? | / | 0% | / | 9.2µM* | -23%
CC(=O)Nc1sc(C)c(C)c1C(=O)OCC(=O)Nc1ccccc1 | -17% | -4 | -8% | -1% | ? | -29%
O=C(CC(CC(=O)c1ccccc1)c1ccccn1)c1ccccc1 | 15µM* | 3 | 26% | 0% | ? | -1%
Cc1nn(-c2ccccc2)c2c1C(c1ccc(Cl)cc1)N(c1ccccc1)C(=O)N2 (stereo unspecified) | -25% | -14 | -14% | -19% | ? | 0%
O=C(C[n+]1cc(-c2ccccc2)n2c1CCCCC2)c1ccc(Cl)cc1 | 16µM* | -76* | 5% | 0% | 21µM* | -18%
COc1ccc(C(C)NC(=O)C2CCN(CCCc3ccccc3)CC2)cc1OC (stereo unspecified) | -9% | 24 | -10% | / | -12% | -9%
CCCN(C(=O)c1cc2c(s1)-c1c(C)cccc1OC2)c1ccc(OCC)cc1 | 5.2µM* | / | 8% | / | 5.2µM* | -1%
CCOC(=O)C1=C(COC(=O)COc2ccc(OCC)cc2)NC(=O)NC1C (stereo unspecified) | 2% | 6 | -14% | -1% | 6% | -8%
Cc1cccc(N2CCN(C(=O)C3CCN(S(=O)(=O)c4cccnc4)CC3)CC2)c1C | 16µM* | 21 | -4% | 1% | 18µM* | -15%
CCCCn1c(N)c(N(CC(C)C)C(=O)COC(=O)Cc2cccc(OC)c2)c(=O)[nH]c1=O | 1% | 8 | -20% | 1% | -6% | 1%
COc1ccc(CNC(=O)C2=C(C)C(=O)OC23CCN(C(C)=O)CC3)cc1 | -21% | / | -4% | / | 3% | 5%
Fc1ccccc1-c1nc(NCCCN2CCOCC2)c2ccccc2n1 | ? | -16 | 5% | -1% | ? | -25%
COc1cccc(CNc2ccc(S(N)(=O)=O)cc2)c1OC | -23% | 16 | -23% | 3% | -21% | 7%
COc1ccc(S(=O)(=O)N(C(C)=O)c2ccc(OC(C)=O)c3ccccc23)cc1[N+](=O)[O-] | 3.7µM* | 124 | ? | -3% | 3.3µM* | -125%
Cc1oc(-c2ccccc2)nc1Cn1cccc1C1=NC(c2ccccc2)CO1 (stereo unspecified) | 23µM* | -10 | ? | -8% | ? | -31%
O=C(Oc1cccc2cccnc12)c1cccc(-n2cnnn2)c1 | 18µM* | 1 | -10% | 2% | ? | -24%
SMILES | DT40 TDP1 no CPT | IL1B secr inh | TGFb inhibitor | ASM inhibitor | DT40 TDP1 CPT | HepG2 tox
COc1ccc(CNC(=O)CCc2c(C)c3cc4c(C)coc4cc3oc2=O)cc1 | 15µM* | / | 5% | / | ? | -7%
CN(C)CCNC(=O)c1ccccc1-c1ccccc1 | -5% | -6 | 3% | 3% | -3% | -2%
COc1cccc(C(C)(O)c2nc(-c3ccc(F)cc3OC)cs2)c1 (stereo unspecified) | ? | 18 | 2% | / | 23µM* | -15%
Cc1cccc(C)c1-n1nnnc1SCC(=O)N1CCNC1=O | -39% | 14 | -17% | 2% | ? | 6%
CCOC(=O)/C=C1\CN(CCC(C)C)S(=O)(=O)c2ccccc21 | ? | -2 | -1% | 1% | -5% | -3%
O=C(Nc1ccc(F)cc1)c1csc2c1CCCCC2 | ? | / | ? | / | ? | -21%
O=C1C(Cl)=C(N2CCCCCC2)C(=O)N1c1ccccc1Cl | 11% | -14 | 3% | -3% | -6% | 6%
CC1(Br)C(Sc2ccccc2[N+](=O)[O-])=Nc2ccccc21 (stereo unspecified) | 23µM* | 14 | / | / | 21µM* | /
CNC(=S)Nc1ccc2nc(C)oc2c1 | 4% | 13 | -20% | -1% | 0% | 0%
c1ccc(C2NCCc3ccccc32)cc1 (stereo unspecified) | 26µM* | -7 | -26% | -4% | ? | -14%
Cc1cccc(N2CC(C(=O)NCCC3=CCCCC3)CC2=O)c1C (stereo unspecified) | ? | 7 | -3% | 3% | ? | -14%
CNC(=S)N(Cc1ccc(OC)cc1)C1CC(=O)N(c2ccc(Cl)cc2)C1=O (stereo unspecified) | 18µM* | -22 | ? | -17% | 16µM* | -32%
COc1ccccc1-c1ccnc(-n2ncc(C(=O)N[C@H]3CCCCNC3=O)c2C2CC2)n1 | 21µM* | / | / | / | ? | /
CCCCN1C[C@H](Cc2ccccc2)[C@@H](CC(=O)Nc2ccccc2)C1=O | ? | -16 | 20% | -8% | 16µM* | -4%

Screens: PubChem, National Center for Advancing Translational Sciences (NCATS)
